The text below walks through data of PubChem BioAssay (NCATS).

Inconclusive results are not listed. Calls of active or inactive are those of the source. Unless noted, the call rests on the fitted dose curve; in most records, active means well fitted curve in the direction sought with a large enough effect; inconclusive means small, poorly fitted or top-dose-only effect, or another doubt; inactive means no such curve, though single readings can be large; an effect the other way counts as inactive or inconclusive. Some results are limits rather than exact numbers.

A short description of assay [1]: AP1 Signaling Pathway (AID 357; active means well fitted curve in either direction with a large enough effect, not every such curve was filed as active;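 further: ME-180 reporter cells stimulated with EGF at its EC50 level; on the % scale 0 is the no-effect control and ±100 the full control effect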). Particulars: ME-180 AP-1-bla reporter, EGF-induced, beta-lactamase ratio, 5 h; series mostly up to 17.2 µM. The method in brief:
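AP-1-bla ME-180 cells, Opti-MEM + 0.5% dialyzed FBS, plated overnight 37 °C. Cpd titration + EC50 EGF, 5 h 37 °C. CCF4 2.5 h RT; ex 405, em 460/530 ratio → %activity, AC50.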

Assay [2] concerns the target Cytochrome P450 1A2 (Homo sapiens) (UniProt P05177). As to the kind of experiment: p450-cyp1a2 (AID 410; calls by dose curve;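 further: -100% = full effect of reference inhibitor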). Particulars: recombinant CYP1A2, luciferin-ME demethylation, luminescence; series mostly up to 25.6 µM. The method in brief:
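Luminescent readout of luciferin formed from Luciferin-ME by human CYP1A2; data normalized against complete inhibition by 57 uM furafylline. Enzyme 20nM, substrate 100uM at Km, 100mM KPO4 buffer, 60 min reaction at room temperature.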

The nature of assay [3]: NFAT Signaling Pathway (AID 444; active means well fitted curve in either direction with a large enough effect, not every such curve was filed as active;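 further: carbachol stimulus at about its EC50 of 1 µM final; on the % scale 0 is the no-effect control and ±100 the full control effect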). Particulars: Jurkat NFAT-bla M1, carbachol, beta-lactamase ratio, 5 h; at 17.2 µM (top of the series) unless noted. In a few lines: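 Read-out: CCF4 FRET ratio (460 nm/530 nm) after 1 h RT dye loading, used for %activity and AC50 from titration series. Cells: Jurkat NFAT-β-lactamase/M1 line, treated with compound plus 1 uM carbachol for 5 h, 37 °C.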

Assay [4] in a line: Stat Signaling Pathway (AID 446; active means well fitted curve in either direction with a large enough effect, not every such curve was filed as active;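 further: ME-180 cervical cancer cells given 40 pM IL-6 alongside compound; SIE-controlled beta-lactamase reporter measured as 460/530 nm FRET emission ratio; on the % scale 0 is the no-effect control and ±100 the full control effect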). Conditions: ME-180 SIE beta-lactamase reporter, IL-6 stimulated, 5 h; series mostly up to 17.2 µM. In a few lines: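 Screening format detects activators and inhibitors alike: ME-180 SIE-bla cells stimulated at 40 pM IL-6 for 5 hrs with compound, then dual-emission beta-lactamase read at 405 nm excitation.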
Assay [5] addresses Glucocorticoid receptor (Homo sapiens) (UniProt P04150). Nature of the assay: GR-GFP Redistribution (AID 450;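 active means compounds whose dose series gives a full or clear partial fitted curve of increased nuclear translocation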; further: potency means the concentration at half of the fitted maximal effect). Particulars: U2OS GR-GFP nuclear translocation, laser cytometry, 2 h.
Assay [6] deals with 3',5'-cyclic-AMP phosphodiesterase 4B (Homo sapiens) (UniProt Q07343). As to the kind of experiment: qHTS Assay for Inhibitors of PDE-IV (AID 607; active means well fitted activation curve with a large enough effect in the main read-out, with a control signal flat, not every such curve was filed as active; further: % of control where 0% means no effect). Particulars: HEK293 ACTOne CNG channel cells, membrane potential fluorescence; series mostly up to 22.9 µM. The method in brief:
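The readout is membrane depolarisation from a cAMP-sensing CNG channel, detected with a potential dye at ex 535/em 590. Cells were HEK293-derived (endogenous PDE-IV) at 1000 cells/well, titrated up to 22.9 uM final.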

Assay [7] in a line: qHTS Assay for Lipid Storage Modulators (AID 1519; calls by dose curve). Particulars: Drosophila S3 cells, BODIPY lipid droplet/cell ratio, laser cytometry, cells loaded with oleic acid; for activity change, negative = inhibition: at 25.7 µM (top of the series). In a few lines: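 Cells seeded at 5,000 per well were treated with compounds over a concentration series and loaded with oleic acid (400 uM, as added). Lipid droplet fluorescence (488 nm excitation, 500-530 nm channel) was read by laser-scanning cytometry and normalized to 20 uM Triacsin C.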

Assay [8] concerns the target ATP-dependent 6-phosphofructokinase (Trypanosoma brucei brucei) (UniProt O15648). As to the kind of experiment: qHTS Assay to Find Inhibitors of T. brucei phosphofructokinase: hit validation (AID 492961).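 Further: luminescence reports ADP formed as PFK phosphorylates fructose-6-phosphate with ATP; on the % scale 0 is the no-effect control and ±100 the full control effect.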 Particulars: T. brucei PFK, ADP-Glo luminescence; series mostly up to 24.3 µM. The method in brief: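 In this biochemical qHTS validation, titrated compounds were tested against 1.25 nM PFK with 0.1 mM ATP and 0.5 mM F6P. Percent activity came from controls lacking or containing enzyme.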

In assay [9] the target is Ubiquitin carboxyl-terminal hydrolase 1 (Homo sapiens) (UniProt O94782). Nature of the assay: Inhibitors of USP1/UAF1: Pilot qHTS (AID 504865).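 Further: rhodamine fluorescence freed from ubiquitin-rhodamine substrate followed over time; top concentration of the series differs between compounds; on the % scale 0 is the no-effect control and ±100 the full control effect; nearly all actives have a fitted effect of over 35% in size.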 Particulars: purified USP1/UAF1, Ub-rhodamine cleavage fluorescence; series mostly up to 114 µM. The method in brief: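 Enzyme-free wells gave the negative control, while test wells held 1nM USP1/UAF1 preincubated with compound for 15 min at room temperature. Ub-Rho at 150nM final started the reaction, and fluorescence at 480/540 nm was recorded kinetically.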
Ubiquitin carboxyl-terminal hydrolase 1 (Homo sapiens), sequence (O94782 whole entry, looked up): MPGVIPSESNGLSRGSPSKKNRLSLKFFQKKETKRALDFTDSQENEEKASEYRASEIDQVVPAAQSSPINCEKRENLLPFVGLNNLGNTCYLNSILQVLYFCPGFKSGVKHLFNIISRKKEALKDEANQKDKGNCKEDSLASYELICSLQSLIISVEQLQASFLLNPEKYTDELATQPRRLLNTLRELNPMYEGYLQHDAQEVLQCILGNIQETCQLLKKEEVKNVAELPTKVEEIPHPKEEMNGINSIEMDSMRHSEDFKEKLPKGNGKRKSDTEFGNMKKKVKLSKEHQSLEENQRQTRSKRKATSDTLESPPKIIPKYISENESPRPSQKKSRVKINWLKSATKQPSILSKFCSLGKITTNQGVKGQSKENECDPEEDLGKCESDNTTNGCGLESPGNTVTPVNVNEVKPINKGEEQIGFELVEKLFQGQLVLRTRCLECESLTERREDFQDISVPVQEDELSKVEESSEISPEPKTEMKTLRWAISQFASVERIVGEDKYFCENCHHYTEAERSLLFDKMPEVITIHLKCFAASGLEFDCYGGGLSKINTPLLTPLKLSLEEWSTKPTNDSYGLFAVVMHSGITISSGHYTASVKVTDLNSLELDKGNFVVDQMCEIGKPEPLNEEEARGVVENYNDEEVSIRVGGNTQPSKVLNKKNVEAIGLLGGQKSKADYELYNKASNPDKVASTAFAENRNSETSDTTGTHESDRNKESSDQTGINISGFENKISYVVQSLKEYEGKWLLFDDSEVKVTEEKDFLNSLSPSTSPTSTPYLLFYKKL

The target in assay [10] is Luciferin 4-monooxygenase (Photinus pyralis) (UniProt P08659). As to the kind of experiment: Biochemical firefly luciferase enzyme assay for NPC (AID 624030).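 Further: purified P. pyralis luciferase at 10 nM with luciferin and ATP substrate; 0% = DMSO and -100% = full luciferase inhibition by PTC124 control; nearly all actives have a fitted effect of over 70% in size.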 Conditions: purified P. pyralis luciferase, luminescence, 5 min; series mostly up to 24.9 µM. In a few lines:
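Direct inhibition of firefly luciferase enzyme (10 nM final, 50 mM Tris Acetate) assessed by luminescence within 5 minutes. Percent activity scaled between DMSO and PTC124 positive control, with concentration-effect curves classified by fit quality and response.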

A short description of assay [11]: qHTS profiling for inhibitors of Plasmodium falciparum proliferation (AID 504749). Further: potency means the concentration at half of the fitted maximal effect.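 On activity, negative = inhibition: 0% = DMSO vehicle and full inhibition = artemisinin control.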 On all read-outs here: nearly all actives have a fitted effect of over 60% in size. Particulars: P. falciparum in erythrocytes, SYBR Green DNA, 72 h; for activity, negative = inhibition: at 12.8 µM (top of the series). In a few lines: (§1)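 Infected RBCs, 0.3% parasitemia/2.5% Hct final; cpd 72 h, 37 C, 5% CO2; lysis buffer with saponin/triton/SYBR Green I, o/n RT dark; FI 485/535; norm. to artemisinin (0.29 uM) and DMSO.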

The test system of another assay is 3D7. The assay is described as above. Particulars: P. falciparum in erythrocytes, SYBR Green DNA, 72 h; series mostly up to 12.8 µM. In a few lines: as §1
For another assay, the system named is C2A. Described as above. Particulars: P. falciparum in erythrocytes, SYBR Green DNA, 72 h; series mostly up to 12.8 µM. In a few lines:
as §1

For a further assay, the system named is CP217. Described as above. Conditions: P. falciparum in erythrocytes, SYBR Green DNA, 72 h; series mostly up to 12.8 µM. In a few lines:
as §1

In the next assay the test system is CP250. The assay is described as above. Conditions: P. falciparum in erythrocytes, SYBR Green DNA, 72 h; series mostly up to 12.8 µM. The method in brief: as §1
The test system of the next assay is FAB9. The assay is described as above. Particulars: P. falciparum in erythrocytes, SYBR Green DNA, 72 h; series mostly up to 12.8 µM. In a few lines:
as §1

The subject of a further assay is JCK. The assay is described as above. Conditions: P. falciparum in erythrocytes, SYBR Green DNA, 72 h; series mostly up to 12.8 µM. In a few lines: as §1
A further assay has as its system PC49. The description is as above. Conditions: P. falciparum in erythrocytes, SYBR Green DNA, 72 h; series mostly up to 12.8 µM. In a few lines: as §1
In assay [12] the target is Mitogen-activated protein kinase 10 (Mus musculus) (UniProt Q61831). As to the kind of experiment: JNK3 AlphaScreen Assay (AID 530; active means well fitted curve in either direction with a large enough effect, not every such curve was filed as active). Conditions: JNK3 lysate, c-Jun phosphorylation; series mostly up to 25.6 µM. The method in brief: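 Compound titrations were preincubated 15 minutes at room temperature with substrate, antibody and pre-activated JNK3-containing HepG2 lysate. Reactions were started with 10 uM ATP and stopped with EDTA-containing bead buffer for AlphaScreen detection.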

The target in assay [13] is Glucocorticoid receptor (Homo sapiens) (UniProt P04150). Nature of the assay: GR-EFC Redistribution (AID 451; calls by dose curve; further: potency means the concentration at half of the fitted maximal effect). Conditions: CHO-K1 GR-EFC translocation, beta-gal luminescence, 2 h. The method in brief: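 Translocation of GR-ED fusion to nuclear EA restores b-gal, read by luminescence after 1 h room-temperature detection. Engineered CHO-K1 biosensor cells, 1,000/well, exposed 2 h at 37 C to titrations up to 46 uM final.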
Glucocorticoid receptor (Homo sapiens), sequence (P04150 whole entry, looked up, the tested form may be a part): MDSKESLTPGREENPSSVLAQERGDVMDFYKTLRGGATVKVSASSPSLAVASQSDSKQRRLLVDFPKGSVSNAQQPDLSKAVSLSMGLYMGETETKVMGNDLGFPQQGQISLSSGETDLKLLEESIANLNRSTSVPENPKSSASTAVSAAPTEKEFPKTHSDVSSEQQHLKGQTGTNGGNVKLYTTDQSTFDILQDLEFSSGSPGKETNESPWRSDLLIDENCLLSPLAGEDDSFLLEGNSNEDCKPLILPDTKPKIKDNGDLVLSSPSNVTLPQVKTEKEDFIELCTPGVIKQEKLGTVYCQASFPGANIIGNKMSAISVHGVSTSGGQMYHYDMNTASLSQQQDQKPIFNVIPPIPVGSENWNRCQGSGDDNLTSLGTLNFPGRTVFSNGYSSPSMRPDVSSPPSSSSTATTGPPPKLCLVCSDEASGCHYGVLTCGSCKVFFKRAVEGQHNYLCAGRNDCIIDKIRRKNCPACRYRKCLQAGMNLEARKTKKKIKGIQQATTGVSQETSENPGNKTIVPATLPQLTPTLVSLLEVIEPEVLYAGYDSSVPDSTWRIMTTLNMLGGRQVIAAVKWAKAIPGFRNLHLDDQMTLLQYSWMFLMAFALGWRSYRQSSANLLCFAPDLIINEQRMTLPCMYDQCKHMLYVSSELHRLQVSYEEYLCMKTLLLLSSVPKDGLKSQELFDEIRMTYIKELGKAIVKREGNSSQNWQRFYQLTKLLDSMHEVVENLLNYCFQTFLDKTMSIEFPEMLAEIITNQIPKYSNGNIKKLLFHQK

Where [14] appears, read: measured here: cell count channel max response.
Setting [15] is: measured here: lipid channel max response.

Cytochrome P450 1A2 (Homo sapiens), sequence (P05177 whole entry, looked up): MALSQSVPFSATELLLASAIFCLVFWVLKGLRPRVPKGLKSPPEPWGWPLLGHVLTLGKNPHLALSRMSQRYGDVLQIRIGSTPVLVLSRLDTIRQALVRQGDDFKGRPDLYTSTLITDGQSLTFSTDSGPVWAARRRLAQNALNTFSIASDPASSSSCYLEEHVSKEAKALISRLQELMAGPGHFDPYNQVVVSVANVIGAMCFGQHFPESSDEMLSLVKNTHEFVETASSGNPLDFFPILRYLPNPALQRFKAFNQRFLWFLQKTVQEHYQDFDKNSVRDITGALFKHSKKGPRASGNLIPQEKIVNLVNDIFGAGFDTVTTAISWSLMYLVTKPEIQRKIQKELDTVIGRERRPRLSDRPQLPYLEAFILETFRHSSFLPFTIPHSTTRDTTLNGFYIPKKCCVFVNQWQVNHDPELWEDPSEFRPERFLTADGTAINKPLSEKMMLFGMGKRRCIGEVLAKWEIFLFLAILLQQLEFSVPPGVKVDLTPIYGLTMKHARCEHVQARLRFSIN
3',5'-cyclic-AMP phosphodiesterase 4B (Homo sapiens), sequence (Q07343 whole entry, looked up): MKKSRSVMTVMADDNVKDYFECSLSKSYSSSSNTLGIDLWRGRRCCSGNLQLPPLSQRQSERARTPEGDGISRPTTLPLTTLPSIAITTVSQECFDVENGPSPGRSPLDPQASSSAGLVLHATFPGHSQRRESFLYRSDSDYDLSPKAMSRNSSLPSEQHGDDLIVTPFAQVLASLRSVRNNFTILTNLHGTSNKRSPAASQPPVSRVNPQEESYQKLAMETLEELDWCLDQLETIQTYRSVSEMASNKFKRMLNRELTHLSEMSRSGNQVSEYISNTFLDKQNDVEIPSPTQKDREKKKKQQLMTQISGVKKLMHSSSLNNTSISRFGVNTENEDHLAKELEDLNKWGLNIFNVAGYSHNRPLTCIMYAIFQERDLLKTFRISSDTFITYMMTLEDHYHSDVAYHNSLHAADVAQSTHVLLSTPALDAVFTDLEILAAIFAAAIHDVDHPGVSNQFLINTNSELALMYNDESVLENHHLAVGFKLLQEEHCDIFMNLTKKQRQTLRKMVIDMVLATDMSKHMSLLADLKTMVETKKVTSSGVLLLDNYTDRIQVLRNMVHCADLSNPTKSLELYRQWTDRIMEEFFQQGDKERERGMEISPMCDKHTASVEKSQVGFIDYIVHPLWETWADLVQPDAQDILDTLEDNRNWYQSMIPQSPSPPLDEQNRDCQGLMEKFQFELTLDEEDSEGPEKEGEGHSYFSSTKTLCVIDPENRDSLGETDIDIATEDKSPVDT
ATP-dependent 6-phosphofructokinase (Trypanosoma brucei brucei), sequence (O15648 whole entry, looked up): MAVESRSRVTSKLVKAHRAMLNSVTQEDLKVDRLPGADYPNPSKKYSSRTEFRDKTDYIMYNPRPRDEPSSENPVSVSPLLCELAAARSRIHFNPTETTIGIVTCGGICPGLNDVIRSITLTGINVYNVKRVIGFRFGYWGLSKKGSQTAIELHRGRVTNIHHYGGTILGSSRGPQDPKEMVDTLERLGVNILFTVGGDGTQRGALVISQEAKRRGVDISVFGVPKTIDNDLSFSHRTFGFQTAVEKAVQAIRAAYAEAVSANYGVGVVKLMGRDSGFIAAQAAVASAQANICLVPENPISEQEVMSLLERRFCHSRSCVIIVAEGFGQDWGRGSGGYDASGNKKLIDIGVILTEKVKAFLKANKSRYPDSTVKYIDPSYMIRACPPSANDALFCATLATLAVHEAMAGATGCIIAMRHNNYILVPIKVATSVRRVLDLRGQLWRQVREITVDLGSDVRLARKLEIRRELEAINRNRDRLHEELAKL
Luciferin 4-monooxygenase (Photinus pyralis), sequence (P08659 whole entry, looked up): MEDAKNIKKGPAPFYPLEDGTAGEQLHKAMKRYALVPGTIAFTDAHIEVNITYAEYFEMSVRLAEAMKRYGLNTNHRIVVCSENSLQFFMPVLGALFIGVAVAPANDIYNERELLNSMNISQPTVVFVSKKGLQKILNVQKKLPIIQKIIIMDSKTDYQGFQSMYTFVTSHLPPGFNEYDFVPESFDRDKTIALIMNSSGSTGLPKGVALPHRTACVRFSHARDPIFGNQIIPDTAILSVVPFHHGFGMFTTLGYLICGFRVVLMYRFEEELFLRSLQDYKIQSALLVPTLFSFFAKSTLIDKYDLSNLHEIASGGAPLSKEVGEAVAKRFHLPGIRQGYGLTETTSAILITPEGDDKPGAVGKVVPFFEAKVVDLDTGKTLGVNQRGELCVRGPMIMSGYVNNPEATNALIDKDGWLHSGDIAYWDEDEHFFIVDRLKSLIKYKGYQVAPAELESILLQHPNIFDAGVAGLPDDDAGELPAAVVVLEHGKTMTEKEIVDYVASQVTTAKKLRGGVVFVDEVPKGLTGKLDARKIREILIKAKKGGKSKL

`CC(=O)[C@@H]1CC[C@@H]2[C@@H]3C[C@H](C)C4=CC(=O)CC[C@@]4(C)[C@H]3[C@H](O)C[C@]21C`: the outcome in [1], in [4], in assay [6] and in assay [8] was inactive. For the same molecule, the Potency entry (in [2]; in assay [9]; in [10]; in the assay with 3D7; with C2A; with CP217) was “inactive” in each case. Also, the Potency result with CP250, with FAB9, in the assay with JCK and in the assay on PC49 was “inactive” each time. The activity change, negative = inhibition in [3] was -5.99% (inactive); in assay [7] it was -5.46% (inactive). Besides, the Potency in assay [5] is 0.0015 µM (active). In addition, the max response in assay [7] (setting [14]) was -5.95%; in [7] (setting [15]) it was -15.5%. In addition, the activity, negative = inhibition was 0.756% (inactive) in assay [11] (parasite line A) and -6.03% (inactive) in assay [11] (parasite line B).
As to `Cc1c(O)c(=O)n(-c2ccccc2)n1C`, the outcome in assay [1], in assay [4] and in assay [6] was inactive. For the same molecule, the Potency result in assay [2], in assay [12] and in assay [9] was “inactive” in each case. The figures for the activity change, negative = inhibition in [3] and in [7] were -1.71% (inactive) and -0.744% (inactive), respectively. The Potency in assay [5] was > 20.6 µM (inactive). The max response in assay [7] (setting [14]) amounted to 20.7%; in assay [7] (setting [15]), 19.1%.
On to `C[C@H]1[C@@H](O)[C@@H](C)\C=C/C=C\C=C/C=C\C=C/C=C\C=C/[C@@H](O[C@H]2O[C@@H](C)[C@@H](O)[C@@H](N)[C@@H]2O)C[C@@H]2O[C@](O)(C[C@@H](O)C[C@@H](O)[C@@H](O)CC[C@@H](O)C[C@@H](O)CC(=O)O[C@H]1C)C[C@@H](O)[C@H]2C(=O)O` (stereo in doubt), for which the outcome in assay [1], in assay [4] and in assay [6] was inactive. Besides, the Potency entry in assay [2] and in assay [9] was “inactive” each time. In addition, the activity change, negative = inhibition is -11.5% (inactive) in assay [3] and 3.52% (inactive) in [7]. Also, the Potency in assay [5] and in [13] was > 20.6 µM (inactive) in each case. The figures for the max response in assay [7] (setting [14]) and in assay [7] (setting [15]) were 0.724% and 3.85%, respectively.
With `CO[C@H]1C=CO[C@]2(C)Oc3c(C)c(O)c4c(O)c(c5c(c4c3C2=O)NC2(CCN(CC(C)C)CC2)N=5)=NC(=O)C(C)=CC=C[C@@H](C)[C@@H](O)[C@@H](C)[C@@H](O)[C@@H](C)[C@@H](OC(C)=O)[C@@H]1C`, the result in assay [1], in assay [4] and in assay [6] was inactive. The Potency result in [2] was “inactive”. In addition, the results for the activity change, negative = inhibition in assay [3] and in [7] were -15% (inactive) and -0.285% (inactive), respectively. Besides, the Potency in assay [5] and in [13] was > 20.6 µM (inactive) throughout. For the same molecule, the max response in [7] (setting [14]) is -3.75%; in assay [7] (setting [15]), -1.31%.
Take `Clc1cnccn1`: the result in assay [1], in [4] and in assay [6] was inactive. Also, the Potency entry in assay [2], in assay [12] and in assay [9] was “inactive” each time. The activity change, negative = inhibition in [3] is -22.8% (inactive); in assay [7] it was 2.5% (inactive). Also, the Potency in [13] was > 20.6 µM (inactive). The max response came to 8.49% in assay [7] (setting [14]) and 10.5% in assay [7] (setting [15]).
As to `C[C@@]12CC[C@H]3[C@@H](CCC4=CC(=O)CC[C@]43C)[C@H]1CC[C@H]2C(=O)CO`, the outcome in assay [1], in [4], in assay [6] and in assay [8] was inactive. Also, the Potency entry (in [2]; in assay [12]; in assay [10]; in the assay on 3D7; in the assay on C2A; with CP217) was “inactive” in each case. Besides, the Potency entry in the assay on CP250, with FAB9, in the assay on JCK and in the assay on PC49 was “inactive” each time. In addition, the activity change, negative = inhibition was -6.24% (inactive) in [3] and -5.79% (inactive) in assay [7]. Further, the Potency was 0.0622 µM (active) in assay [5] and 4.47 µM (active) in [11] (parasite line A). The max response is -3.01% in assay [7] (setting [14]) and -9.53% in assay [7] (setting [15]). For the same molecule, the activity, negative = inhibition in assay [11] (parasite line B) is 3.27% (inactive).
